Records with an inconclusive call do not appear. Calls of active or inactive are those of the source. Calls come from the whole dose curve; as a rule, active = well fitted curve in the direction sought with a large enough effect; inconclusive = small, poorly fitted or top-dose-only effect, or another doubt; inactive = no such curve, though single readings can be large; an effect the other way counts as inactive or inconclusive.
How the values were obtained:
[1] = target: Glutathione peroxidase 1 (Homo sapiens) (UniProt P07203); assay: Primary qHTS Assay for Inhibitors of Recombinant Selenoprotein Glutathione Peroxidase 1 (GPX1) (AID 1845191); note: nearly all actives have a fitted effect of over 65% in size; for activity, negative = inhibition: % is set by controls: 0 for no effect and ±100 for the full control effect
Chain of Glutathione peroxidase 1 (Homo sapiens) (P07203 whole entry, looked up): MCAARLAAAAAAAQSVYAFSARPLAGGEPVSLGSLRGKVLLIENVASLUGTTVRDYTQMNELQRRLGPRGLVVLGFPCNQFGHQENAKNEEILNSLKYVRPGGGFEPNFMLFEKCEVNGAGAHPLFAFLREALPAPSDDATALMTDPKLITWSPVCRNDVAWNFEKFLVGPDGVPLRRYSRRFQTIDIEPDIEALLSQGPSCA
Procedure, shortened: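 GPX1 10 nM, GR 100 nM, GSH 1 mM, NADPH 0.5 mM, CHP 0.5 mM (final). 30-min cpd preincubation, RT. Ex340/Em450 read t=0, t=15 min.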

[2] = target: Phospholipid hydroperoxide glutathione peroxidase GPX4 (Homo sapiens) (UniProt P36969); assay: Primary qHTS Assay for Inhibitors of Recombinant Selenoprotein Glutathione Peroxidase 4 (GPX4) (AID 1845192); note: nearly all actives have a fitted effect of over 65% in size; for activity change, negative = inhibition: series mostly up to about 50 µM; % is set by controls: 0 for no effect and ±100 for the full control effect
Chain of Phospholipid hydroperoxide glutathione peroxidase GPX4 (Homo sapiens) (P36969 whole entry, looked up): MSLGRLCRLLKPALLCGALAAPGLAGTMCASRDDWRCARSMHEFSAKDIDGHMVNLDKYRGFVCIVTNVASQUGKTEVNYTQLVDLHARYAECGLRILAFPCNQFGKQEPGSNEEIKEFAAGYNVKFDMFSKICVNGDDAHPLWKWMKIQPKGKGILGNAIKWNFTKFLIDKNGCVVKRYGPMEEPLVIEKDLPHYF
Procedure, shortened: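 qHTS, GR-coupled: GPX4 200 nM + cpd 30 min RT → GSH 1 mM, NADPH 0.5 mM, GR 100 nM → CHP 0.5 mM start; fluor 340/450 at t0 and t15 min; no-enzyme wells as control.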

[3] = target: Luciferin 4-monooxygenase (Photinus pyralis) (UniProt P08659); assay: Primary firefly luciferase (FLuc) qHTS assay for identification of artifact compounds. (AID 1845220); note: nearly all actives have a fitted effect of over 60% in size;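 for activity change, negative = inhibition: series mostly up to about 54 µM; plate controls were DMSO vehicle for no effect and no enzyme for full effect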
Procedure, shortened: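 In this counter-screen for luciferase artifacts, test compounds met substrate (10 uM each luciferin and ATP) before 10 nM enzyme started the reaction. Light output was measured 5 min later.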

[4] = Primary fluorescence-based thiol-reactive (MSTI) qHTS assay for identification of artifact compounds. (AID 1845221); note: nearly all actives have a fitted effect of over 65% in size; note: potency is the fitted concentration of half-maximal effect;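 for activity change, negative = thiol reactive: series mostly up to about 54 µM; thiol-reactive compounds lower the probe fluorescence signal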
Procedure, shortened: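 qHTS titration of compound; 4 uM MSTI, PBS pH 7.4, 2% DMSO; 1 h RT, dark; fluorescence 525/598 nm; normalized to Acetyl-MSTI and MSTI; 4-parameter Hill fit.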

[5] = tested on: Nanoluciferase (engineered Oplophorus gracilirostris luciferase); assay: Primary Nanoluciferase (NLuc) qHTS assay for identification of artifact compounds. (AID 1845222);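 note: NLuc secreted into diluted conditioned medium of S16 cells; series mostly up to about 54 µM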
Procedure, shortened: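 Using secreted nanoluciferase in S16 culture medium (0.22 um filtered, 1:55 dilution), compounds were preincubated 15 min at RT. Signal was generated with Nano-Glo reagent (1:100) over 5 min.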

[6] = Primary redox qHTS assay for identification of artifact compounds. (AID 1845223);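 note: 0% = DMSO and 100% = reference compound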
Procedure, shortened: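 Redox-cycling detection via DTT (250 uM final) oxidation coupled to Amplex Red (25 uM)/HRP (250 mU/mL) in HBSS. 15 min preincubation plus 30 min after DTT, room temperature. Ex/Em 525/598 nm; 4-parameter Hill fit against DMSO and 10 uM DA3003.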

CC(=O)O[C@H]1CC(C)(C)CC2[C@@]13[C@H](O)C[C@]1(C)[C@@]2(CCC2[C@@]4(C)CC[C@H](O[C@@H]5OC[C@H](O[C@@H]6O[C@H](CO)[C@@H](O)[C@H](O)[C@H]6O[C@@H]6OC[C@@H](O)[C@H](O)[C@H]6O)[C@H](O)[C@H]5O[C@@H]5O[C@H](CO)[C@@H](O)[C@H](O)[C@H]5O)C(C)(C)C4CC[C@]21C)O[C@@H]3O (stereo partly drawn)
inactive: Potency [1] | Potency [2] | activity change, negative = inhibition [3] -0.127% [at 11.6 µM] | activity change, negative = thiol reactive [4] 93.4% [at 11.5 µM] | activity, negative = inhibition [5] 2.06% [at 11.6 µM]

CC(=O)OC1C[C@@]2(C)[C@@H](CC[C@@H](C)[C@]23Cc2c(O)cc4c(c2O3)CNC4=O)C(C)(C)[C@@H]1O (stereo partly drawn)
inactive: Potency [1] | Potency [2] | Potency [3] | Potency [4] | Potency [5]

COc1ccc(C2(O)CCC(N3CC[C@@H](NC(=O)CNC(=O)c4cccc(C(F)(F)F)c4)C3)CC2)cn1 (stereo partly drawn)
inactive: Potency [1] | Potency [2] | Potency [3] | Potency [4] | Potency [5]

COc1cc(N2CCC(N3CCN(C)CC3)CC2)ccc1Nc1ncc(Cl)c(-c2c[nH]c3ccccc23)n1
active: Potency [4] 1.68 µM
inactive: Potency [1] | Potency [2] | Potency [3] | Potency [5]

COC1/C=C/C(C)(O)C(SCC(N)C(=O)O)CC(=O)OC(C)C(C)CC/C=C/1C (stereo not drawn)
inactive: Potency [1] | Potency [2] | Potency [3] | Potency [4] | Potency [5]

CC(C)=CCC/C(C)=C/CO[C@@H]1O[C@H](CO)[C@@H](OC(=O)/C=C/c2ccc(O)cc2)[C@H](O[C@@H]2O[C@@H](C)[C@H](O)[C@@H](O)[C@H]2O)[C@H]1O
inactive: Potency [1] | Potency [2] | Potency [3] | Potency [4] | Potency [5]

CC(C)C(C(=O)N(C)C(C)C(N)=O)N(C)C(=O)C1CCCN1C(=O)/C=C/C=C/C(O)C(C)O (stereo not drawn)
inactive: Potency [1] | Potency [2] | Potency [3] | Potency [4] | Potency [5]

COC(=O)C1(C)CCC2(C(=O)O)CCC3(C)C(=CCC4C5(C)CC(O)C(OC6OCC(O)C(O)C6O)C(C)(CO)C5CCC43C)C2C1 (stereo not drawn)
inactive: Potency [1] | Potency [2] | Potency [3] | Potency [4] | Potency [5] | Potency [6]

Cc1cc(N2CCN([C@@H]3CN[C@H](C(=O)N4CCSC4)C3)CC2)n(-c2ccccc2)n1
inactive: Potency [1] | Potency [2] | Potency [3] | Potency [4] | Potency [5] | Potency [6]

COC1CC(OC2CCC3(C)C(=CCC4C3C(OC(C)=O)C(OC(=O)/C=C/c3ccccc3)C3(C)C(C(C)O)CCC43O)C2)OC(C)C1OC1CC(OC)C(OC2OC(C)C(OC3OC(CO)C(O)C(O)C3O)C(OC)C2O)C(C)O1 (stereo not drawn)
inactive: outcome [1] inactive [at 9.52 µM] | activity change, negative = inhibition [2] 0.674% [at 9.73 µM] | activity change, negative = inhibition [3] 0.278% [at 11.6 µM] | activity change, negative = thiol reactive [4] 40.8% [at 11.5 µM] | activity, negative = inhibition [5] 3.09% [at 11.6 µM] | redox activity (% of DA3003) [6] -2.26% [at 11.5 µM]

C[C@@H]1CC[C@]2(C(=O)OC3OC(CO)C(O)C(O)C3O)CC[C@]3(C)C(=CCC4[C@@]5(C)CC[C@H](O)[C@](C)(C(=O)O)C5CC[C@]43C)C2[C@]1(C)O (stereo partly drawn)
inactive: Potency [1] | Potency [2] | Potency [3] | Potency [4] | Potency [5]

O=C(O)c1cc2cccc([N+](=O)[O-])c2[nH]1
active: Potency [4] 21.2 µM
inactive: Potency [1] | Potency [2] | Potency [3] | Potency [5] | Potency [6]

CC1(C)CCC(C)(C)c2cc(C3(c4ccc(C(=O)O)cc4)OCCO3)ccc21
inactive: Potency [1] | Potency [2] | Potency [3] | Potency [4] | Potency [5] | Potency [6]

COC(=O)CCC(=O)OC[C@]1(C)CCC[C@@]2(C)C3CC[C@]4(C)C=CC3(CCC12)C4 (stereo partly drawn)
inactive: Potency [1] | Potency [2] | Potency [3] | Potency [4] | Potency [5]

CC(=O)OC1C(O)CC2(C)C(CCC(C)C23Cc2c(O)cc(CO)c(C=O)c2O3)C1(C)C (stereo not drawn)
inactive: Potency [1] | Potency [2] | Potency [3] | Potency [4] | Potency [5]

CC(C)(C)NS(=O)(=O)c1cncc(-c2cc(F)c3nc(N)nn3c2)c1
inactive: Potency [1] | Potency [2] | Potency [3] | Potency [4] | Potency [5] | Potency [6]

Nc1nc2c(ncn2[C@@H]2O[C@H](CO)[C@@H](O)[C@H]2O)c(=O)[nH]1
inactive: Potency [1] | Potency [2] | Potency [3] | Potency [4] | Potency [5] | Potency [6]

CC1(C)CC[C@]2(C(=O)O)CC[C@]3(C)C(=CCC4[C@@]5(C)CC[C@H](O[C@@H]6O[C@H](C(=O)O)[C@@H](O[C@@H]7OC[C@@H](O)[C@H](O)[C@H]7O)[C@H](O)[C@H]6O)C(C)(C)C5CC[C@]43C)C2C1O (stereo partly drawn)
inactive: Potency [1] | Potency [2] | Potency [3] | Potency [4] | Potency [5] | Potency [6]

COc1ccc(CCO[C@@H]2CCCC[C@H]2N2CC[C@@H](O)C2)cc1OC
inactive: Potency [1] | Potency [2] | Potency [3] | Potency [4] | Potency [5] | Potency [6]

C[C@@H]1O[C@@H](O[C@H]2[C@H](O)[C@@H](O[C@@H]3O[C@H](CO)[C@@H](O)[C@H](O[C@@H]4O[C@H](CO)[C@@H](O)[C@H](O)[C@H]4O)[C@H]3O)[C@H](O[C@H]3CC[C@@]4(C)C(=CC[C@@H]5C4CC[C@@]4(C)C5C[C@@H]5OC6(CC[C@@](C)(CO[C@@H]7O[C@H](CO)[C@@H](O)[C@H](O)[C@H]7O)O6)[C@@H](C)[C@@H]54)C3)O[C@@H]2CO)[C@H](O)[C@H](O)[C@H]1OC1OC(CO)C(O)C(O)C1O (stereo partly drawn)
inactive: activity, negative = inhibition [1] 1.32% [at 9.52 µM] | outcome [2] inactive [at 9.73 µM] | activity change, negative = inhibition [3] 2.07% [at 11.6 µM] | activity change, negative = thiol reactive [4] 23.9% [at 11.5 µM] | activity, negative = inhibition [5] 1.98% [at 11.6 µM]

CC(C)NCC(C(=O)N1CCN(c2ncnc3c2C(C)CC3O)CC1)c1ccc(Cl)cc1 (stereo not drawn)
inactive: Potency [1] | Potency [2] | Potency [3] | Potency [4] | Potency [5] | Potency [6]

CCC(CC)C(=O)Nc1sc2c(c1C#N)CCC(C(C)(C)CC)C2 (stereo not drawn)
inactive: Potency [1] | Potency [2] | Potency [3] | Potency [4] | Potency [5] | Potency [6]

CC1(C)CC[C@]2(C(=O)O)CC[C@]3(C)C(=CCC4[C@@]5(C)CC[C@H](O[C@@H]6O[C@H](CO)[C@@H](O)[C@H](O)[C@H]6O[C@@H]6O[C@H](CO)[C@@H](O)[C@H](O)[C@H]6O)[C@@](C)(CO)C5CC[C@]43C)[C@@H]2C1 (stereo partly drawn)
inactive: Potency [1] | Potency [2] | Potency [3] | Potency [4] | Potency [5] | Potency [6]

CC1OC(OCC2OC(OC3CCC4(C)C(CCC5(C)C4CC=C4C6CC(C)(C)CCC6(C(=O)OC6OC(CO)C(O)C(O)C6O)CCC45C)C3(C)CO)C(O)C(O)C2O)C(O)C(O)C1O (stereo not drawn)
inactive: Potency [1] | Potency [2] | activity change, negative = inhibition [3] -1.2% [at 11.6 µM] | activity change, negative = thiol reactive [4] 188% [at 11.5 µM] | activity, negative = inhibition [5] 0% [at 11.6 µM]

C[C@@H]1O[C@@H](O[C@@H]2[C@@H](O)[C@H](O[C@H]3CC[C@@]4(C)C(CC[C@]5(C)C4CC=C4[C@@H]6CC(C)(C)CC[C@]6(C(=O)O[C@@H]6O[C@H](CO)[C@@H](O)[C@H](O)[C@H]6O)CC[C@]45C)C3(C)C)O[C@H](C(=O)O)[C@H]2O)[C@H](O)[C@H](O)[C@H]1O (stereo partly drawn)
inactive: Potency [1] | Potency [2] | activity change, negative = inhibition [3] 0.705% [at 11.6 µM] | activity change, negative = thiol reactive [4] 312% [at 11.5 µM] | activity, negative = inhibition [5] 2.86% [at 11.6 µM] | redox activity (% of DA3003) [6] 12.9% [at 11.5 µM]

Reference: PubChem BioAssay (NCATS)
